From PubChem BioAssay (NCATS) come the findings set out here.

Each structure is given as a SMILES string. Inconclusive results are not listed. Activity calls are given as the source filed them. The call rests on the fitted dose curve; in most records, active means well fitted curve in the direction sought with a large enough effect; inconclusive means small, poorly fitted or top-dose-only effect, or another doubt; inactive means no such curve, though single readings can be large; an effect the other way counts as inactive or inconclusive.

In experiment [1] the target is Glutathione peroxidase 1 (Homo sapiens) (UniProt P07203). Put plainly: Primary qHTS Assay for Inhibitors of Recombinant Selenoprotein Glutathione Peroxidase 1 (GPX1) (AID 1845191). Further: nearly all actives have a fitted effect of over 65% in size. Further: potency means the concentration at half of the fitted maximal effect. Conditions: recombinant GPX1, GR-coupled NADPH fluorescence, 15 min; series mostly up to 48.8 µM. Put shortly: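 Recombinant GPX1 (10 nM final) was preincubated with compound for 30 min at room temperature, then reacted with 1 mM GSH, 0.5 mM CHP, 0.5 mM NADPH and 100 nM glutathione reductase; NADPH fluorescence (340/450 nm) was read at 0 and 15 min.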
Sequence of Glutathione peroxidase 1 (Homo sapiens) (P07203 whole entry, looked up): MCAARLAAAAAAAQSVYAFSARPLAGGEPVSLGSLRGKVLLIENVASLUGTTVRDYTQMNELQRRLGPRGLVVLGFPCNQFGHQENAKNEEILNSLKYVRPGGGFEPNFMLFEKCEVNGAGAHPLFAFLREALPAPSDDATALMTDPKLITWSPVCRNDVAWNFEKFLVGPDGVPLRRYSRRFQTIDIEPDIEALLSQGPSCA
Background: In qHTS, concentration-response curves come from the screen itself.

Experiment [2] addresses Phospholipid hydroperoxide glutathione peroxidase GPX4 (Homo sapiens) (UniProt P36969). Put plainly: Primary qHTS Assay for Inhibitors of Recombinant Selenoprotein Glutathione Peroxidase 4 (GPX4) (AID 1845192). Further: nearly all actives have a fitted effect of over 65% in size. Further: potency means the concentration at half of the fitted maximal effect. To be noted: recombinant GPX4, GR-coupled NADPH fluorescence, 15 min; series mostly up to 50 µM. Put shortly: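 GR-coupled readout: 100 nM GR, 1 mM GSH, 0.5 mM NADPH; NADPH fluorescence (ex 340/em 450 nm) read at t=0 and after 15 min RT. GPX4 200 nM, preincubated 30 min with compound; substrate 0.5 mM CHP.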

Experiment [3] has as its target Luciferin 4-monooxygenase (Photinus pyralis) (UniProt P08659). The experiment in a line: Primary firefly luciferase (FLuc) qHTS assay for identification of artifact compounds. (AID 1845220). Further: nearly all actives have a fitted effect of over 60% in size. Conditions: purified firefly luciferase, luminescence, 5 min; series mostly up to 54.1 µM. The method in brief: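 qHTS, 15 min compound preincubation with substrate (10 uM luciferin, 10 uM ATP) at RT, then 10 nM FLuc; 5 min; luminescence; % inhibition vs no-enzyme/DMSO controls, 4-parameter Hill fit.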

A short description of experiment [4]: Primary fluorescence-based thiol-reactive (MSTI) qHTS assay for identification of artifact compounds. (AID 1845221).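 Further: thiol-reactive compounds lower the probe fluorescence signal; nearly all actives have a fitted effect of over 65% in size.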 To be noted: MSTI thiol-reactivity probe, 1 h; series mostly up to 53.8 µM. The method in brief:
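In PBS pH 7.4 with 2% DMSO, each compound met 4 uM MSTI for one hour at ambient temperature, shielded from light, before fluorescence detection.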

Sequence of Phospholipid hydroperoxide glutathione peroxidase GPX4 (Homo sapiens) (P36969 whole entry, looked up): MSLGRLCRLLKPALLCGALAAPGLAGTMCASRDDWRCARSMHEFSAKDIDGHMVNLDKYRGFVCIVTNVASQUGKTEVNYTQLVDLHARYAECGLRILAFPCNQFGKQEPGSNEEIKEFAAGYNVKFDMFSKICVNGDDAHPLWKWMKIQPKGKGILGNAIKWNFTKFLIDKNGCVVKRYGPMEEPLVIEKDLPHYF

As to `O=S(O)CNc1ccc(S(=O)(=O)c2ccc(NCS(=O)O)cc2)cc1`, the Potency result in experiment [1] and in experiment [2] was “inactive” throughout.

On to `CC[C@@H](C)Nc1cc(C(=O)NC2CC3CCC(C2)N3c2ccc(C(=O)C3CC3)cn2)c(C)cc1C(N)=O` (stereo partly specified), for which the values for the Potency in experiment [1] and in experiment [2] were 16.3 µM (active) and 5.7 µM (active), respectively.

For `CN=C(NC)NCc1ccccc1`, the Potency entry in experiment [1] and in experiment [2] was “inactive” each time.

As for `O=P(O)(O)OC(Cn1cncn1)(Cn1cncn1)c1ccc(F)cc1F`, the Potency entry in experiment [1] and in experiment [2] was “inactive” in each case.

As to `CCOC(=O)[C@H](CCc1ccccc1)N[C@H]1CCCN2CCC[C@@H](C(=O)O)N2C1=O`, the Potency entry in experiment [1] and in experiment [2] was “inactive” each time.

Consider `N#Cc1cnc2c(Cl)cc(NCc3cn(CCN4CCCCCC4)nn3)cc2c1Nc1ccc(F)c(Cl)c1`, for which the Potency entry in experiment [1], in experiment [2] and in experiment [3] was “inactive” each time.

As to `O=C(Nc1ccc(N(Cc2ccsc2)C(=O)Cn2nnc3ccccc32)cc1)C1CC1`, the Potency result in experiment [1], in experiment [2], in experiment [3] and in experiment [4] was “inactive” throughout.

On to `C=C1C(=O)OC2C=C(C)CC/C=C(\CO)CC(O)C12` (stereo unspecified), for which the Potency result in experiment [1], in experiment [2] and in experiment [3] was “inactive” in each case.

Turning to `C/C(=C(/CCO)SSCC1CCCO1)N(C=O)Cc1cnc(C)nc1N` (stereo unspecified), the Potency result in experiment [1] and in experiment [2] was “inactive” each time.

Take `C=C1C(=O)O[C@@H]2C[C@@]3(C)CCCC(=C)[C@]3(O)C[C@H]12`: the Potency entry in experiment [1], in experiment [2], in experiment [3] and in experiment [4] was “inactive” each time.

Consider `O=C(Cc1cccc(OC(F)(F)F)c1)Nc1ccc(CCCCc2nnc(NC(=O)Cc3ccccn3)s2)nn1`, for which the Potency entry in experiment [1] and in experiment [2] was “inactive” each time.

Turning to `Cc1ccc(C2(O)CCN(CCCC(=O)c3ccc(F)cc3)CC2)cc1`, the Potency entry in experiment [1] and in experiment [2] was “inactive” in each case.

As for `C1CNCCN1`, the Potency result in experiment [1] and in experiment [2] was “inactive” each time.

For `Cc1cnc(-c2ccccc2C(C)C)nc1NCc1ccc(-n2ccnn2)cc1`, the Potency entry in experiment [1], in experiment [2], in experiment [3] and in experiment [4] was “inactive” throughout.
